According to PubChem BioAssay AID1159580 (chemical genetic matrix, 2015):
Values joined by “and” are separate entries in the source; they are usually repeats but may differ in a detail not shown here. Identical values can stand only once. Hit rate of the full screen: of about 5,500 compounds, about 2,000 (36%) were called active. Roughly 18% stayed inconclusive and do not appear here. Rule as the data show it: active = normalized growth mostly below about 0.91 (no sharp cut-off); inconclusive = no clear call, values can overlap the other calls; inactive = mostly above about 0.92. This is one part of the list.

Test: chemical genetic growth profiling, strain panel (AID 1159580);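 also: tested at 20 µM; growth read once vehicle control cultures reached saturation at 30 °C; 1 = growth at the plate median or of vehicle wells; lower values mean less growth of the strain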
Details: S. cerevisiae deletion strains, growth OD

Measured: normalized growth

c1ccc2c(CC3=NCCN3)cccc2c1
inactive: locus YAL013W, strain DEP1, active compounds read low 1.01 | locus YAL021C, strain ccr4, active compounds read low 0.944 | locus YAL026C, strain drs2, active compounds read low 0.982 | locus YAL030W, strain snc1, active compounds read low 0.986 | locus YBL061C, strain skt5, active compounds read low 0.985 | locus YBR009C, strain hhf1, active compounds read low 0.987 | locus YBR021W, strain FUR4, active compounds read low 0.999 | locus YBR023C, strain chs3, active compounds read low 0.984 | locus YBR171W, strain sec66, active compounds read low 0.976 | locus YBR229C, strain ROT2, active compounds read low 1.01 | locus YBR231C, strain swc5, active compounds read low 0.985 | locus YBR279W, strain paf1, active compounds read low 0.99 | locus YCL011C, strain gbp2, active compounds read low 0.97 | locus YCL016C, strain dcc1, active compounds read low 0.996 | locus YCL029C, strain bik1, active compounds read low 1.03 | locus YCL061C, strain MRC1, active compounds read low 0.981 | locus YCL069W, strain vba3, active compounds read low 0.955 | locus YCR088W, strain abp1, active compounds read low 0.98 | locus YDL005C, strain med2, active compounds read low 0.962 | locus YDL035C, strain GPR1, active compounds read low 1.01 | locus YDL040C, strain nat1, active compounds read low 0.971 | locus YDL074C, strain BRE1, active compounds read low 1.01 | locus YDL101C, strain DUN1, active compounds read low 1.01 | locus YDL134C, strain PPH21, active compounds read low 1.01 | locus YDL185W, strain tfp1, active compounds read low 1.01 | locus YDL192W, strain arf1, active compounds read low 1.02 | locus YDR001C, strain nth1, active compounds read low 0.99 | locus YDR069C, strain doa4, active compounds read low 0.947 | locus YDR101C, strain arx1, active compounds read low 1.02 | locus YDR137W, strain rgp1, active compounds read low 0.985 | locus YDR150W, strain NUM1, active compounds read low 1.01 | locus YDR159W, strain sac3, active compounds read low 0.958 | locus YDR162C, strain NBP2, active compounds read low 1 | locus YDR195W, strain ref2 0.96 | locus YDR297W, strain sur2, active compounds read low 0.975 | locus YDR318W, strain mcm21, active compounds read low 1.02 | locus YDR334W, strain swr1, active compounds read low 0.958 | locus YDR335W, strain msn5, active compounds read low 0.981 | locus YDR388W, active compounds read low 1.02 | locus YDR392W, strain spt3, active compounds read low 0.863 | locus YDR502C, strain sam2, active compounds read low 1.02 | locus YEL003W, strain gim4, active compounds read low 0.945 | locus YEL037C, strain rad23, active compounds read low 0.964 | locus YEL061C, strain CIN8 (second series), active compounds read low 0.965 | locus YEL061C, strain CIN8, active compounds read low 1.01 | locus YER015W, strain faa2, active compounds read low 0.959 | locus YER016W, strain bim1, active compounds read low 0.979 | locus YER110C, active compounds read low 1.02 | locus YER111C, strain swi4, active compounds read low 0.968 | locus YER155C, strain BEM2 (second series), active compounds read low 0.98 | locus YER155C, strain BEM2, active compounds read low 1 | locus YER167W, strain BCK2, active compounds read low 1.02 | locus YFR010W, strain ubp6, active compounds read low 0.96 | locus YGL078C, strain dbp3, active compounds read low 1.02 | locus YGL086W, strain mad1, active compounds read low 1.01 | locus YGL167C, strain pmr1, active compounds read low 0.98 | locus YGL173C, strain kem1, active compounds read low 0.976 | locus YGL227W, strain vid30, active compounds read low 0.975 | locus YGL240W, strain doc1, active compounds read low 0.98 | locus YGL248W, strain PDE1, active compounds read low 1.01 | locus YGL253W, strain hxk2, active compounds read low 0.98 | locus YGR078C, strain PAC10, active compounds read low 1.01 | locus YGR135W, strain pre9, active compounds read low 1.02 | locus YGR229C, strain SMI1, active compounds read low 1.01 | locus YGR252W, strain gcn5, active compounds read low 0.984 | locus YHR013C, strain ard1, active compounds read low 0.901 | locus YHR027C, strain rpn1, active compounds read low 0.972 | locus YHR030C, strain SLT2, active compounds read low 1.01 and 0.973 | locus YHR079C, strain IRE1 (second series), active compounds read low 1.02 | locus YHR079C, strain IRE1, active compounds read low 0.961 | locus YHR094C, strain hxt1, active compounds read low 1.01 | locus YHR129C, strain ARP1, active compounds read low 1 | locus YHR142W, strain chs7, active compounds read low 0.978 | locus YHR200W, strain rpn10, active compounds read low 1.02 | locus YIL066C, strain RNR3, active compounds read low 1.01 | locus YIL073C, strain SPO22, active compounds read low 1.06 | locus YIL125W, strain kgd1, active compounds read low 1.01 | locus YIR030C, strain dcg1, active compounds read low 1.03 | locus YJL092W, strain hpr5, active compounds read low 0.968 | locus YJL095W, strain BCK1 (second series), active compounds read low 0.987 | locus YJL095W, strain BCK1, active compounds read low 1.01 and 1 | locus YJL115W, strain asf1, active compounds read low 0.976 | locus YJL129C, strain trk1, active compounds read low 0.921 | locus YJL134W, strain LCB3, active compounds read low 1.01 | locus YJL154C, strain vps35, active compounds read low 0.972 | locus YJL164C, strain tpk1, active compounds read low 0.978 | locus YJL166W, strain qcr8, active compounds read low 0.968 | locus YJL168C, strain set2, active compounds read low 1.02 | locus YJL187C, strain SWE1 (second series), active compounds read low 1.01 | locus YJL187C, strain SWE1, active compounds read low 0.976 | locus YJR043C, strain POL32, active compounds read low 1.01 | locus YJR066W, strain TOR1, active compounds read low 0.928
